Only some compounds are listed: those with a hit (about 2.4% of all), similar ones and a draw of the others.
LT uptake inh = qHTS Assay for Anthrax Lethal Toxin Internalization. Potency, µM (doses to about 40 µM), inactives show at the top dose activity change, negative = inhibition, actives largely listed as inhibitors. AID 912, 2007. actives 0.67% (n = 70,000). Cells, anthrax lethal toxin internalization, FRET ratio (460/530); further: on the % scale 0 is the no-effect control and ±100 the full control effect; nearly all actives have a fitted effect of over 50% in size
AmpC det inh = Promiscuous and Specific Inhibitors of AmpC Beta-Lactamase (assay with detergent). P00811. Potency, µM (top dose mostly 28.7 µM), without a hit: top-dose activity change, negative = inhibition. actives 0.09% (n = 71,000). purified AmpC, nitrocefin hydrolysis with detergent; active means well fitted curve in the direction sought with a large enough effect; inconclusive means small, poorly fitted or top-dose-only effect; further: on the % scale 0 is the no-effect control and ±100 the full control effect
Target sequence (P00811 whole entry, looked up): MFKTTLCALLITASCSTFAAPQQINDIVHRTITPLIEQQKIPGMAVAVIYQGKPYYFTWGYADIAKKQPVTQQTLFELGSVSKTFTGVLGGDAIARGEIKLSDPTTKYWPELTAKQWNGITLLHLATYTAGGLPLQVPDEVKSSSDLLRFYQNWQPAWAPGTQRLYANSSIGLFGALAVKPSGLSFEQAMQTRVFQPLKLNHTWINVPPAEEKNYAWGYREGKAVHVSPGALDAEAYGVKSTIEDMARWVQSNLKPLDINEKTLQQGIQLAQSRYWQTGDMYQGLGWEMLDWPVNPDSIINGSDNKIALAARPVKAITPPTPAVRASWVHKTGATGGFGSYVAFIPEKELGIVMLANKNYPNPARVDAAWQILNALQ
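E. coli AmpC (5.3 nM) in 20 mM phosphate pH 7.0 with 0.01% Triton X-100, preincubated 15 min RT with compound; nitrocefin (2 uL of 800 uM stock) hydrolysis followed by 480 nm absorbance every 20 s over 4 min.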
AmpC nodet inh = Promiscuous and Specific Inhibitors of AmpC Beta-Lactamase (assay without detergent) | P00811 | Potency, µM (titrated, usually from 28.7 µM), inactives show at the highest dose activity change, negative = inhibition | AmpC nitrocefin hydrolysis, absorbance 480 nm, no detergent | AID 585, 2007 | actives 1.8% (n = 71,000); further: % of control where 0% means no effect
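Enzyme, pH 7.0 phosphate. Compound titrations were pre-incubated with AmpC for 15 min at room temperature before nitrocefin (stock 800 uM) addition; product formation was recorded at 480 nm every 20 s for 4 min.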
SmPrx2 inh = Schistosoma Mansoni Peroxiredoxins (Prx2); AID 448, 2006; S. mansoni Prx2 activity coupled to TGR/GSH (TGR is thioredoxin glutathione reductase), NADPH fluorescence loss, qHTS; Schistosoma mansoni peroxiredoxin 2 (Prx2); Potency, µM; actives 0.07% (n = 65,000)
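Purified S. mansoni TGR and Prx2 in pH 7.4 phosphate buffer with EDTA and Tween-20 were preincubated with compounds for 15 min. Further NADPH/GSH was added, then a 2.5 mM H2O2 aliquot initiated turnover, followed kinetically by NADPH fluorescence.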
* marks the source's active call; other numbers are inactive results; [ ] = remark or other dose. Unless noted, the call rests on the fitted dose curve. Potency means the concentration at half of the fitted maximal effect.

`O=C(NC1CCN(Cc2ccccc2)CC1)C1COc2ccccc2O1` (stereo not drawn) gave LT uptake inh -4%, AmpC det inh -3%, AmpC nodet inh -2% and SmPrx2 inh >57.
Screening CC(C)(C)COS(=O)OCC(C)(C)C returned LT uptake inh -8%[8 µM], AmpC det inh 1%[5.75 µM], AmpC nodet inh -9%[5.75 µM] and SmPrx2 inh >57.
Screening CC(C)N(CCCNC(=O)CC1Oc2ccccc2NC1=O)Cc1ccccc1 (stereo not drawn) returned LT uptake inh -14%, AmpC det inh 12%, AmpC nodet inh 4µM*[single pt active] and SmPrx2 inh >57.
Screening CC1CCN(C(=O)CN2C(=O)C(=O)c3ccccc32)CC1 returned LT uptake inh 6%, AmpC det inh 10%, AmpC nodet inh 4µM*[single pt active] and SmPrx2 inh >57.
For CC(C)=C[C@H]1[C@@H](C(=O)Oc2ccccc2C(C)C)C1(C)C the results were LT uptake inh -26%[8 µM], AmpC det inh 14%[5.75 µM], AmpC nodet inh 0%[5.75 µM] and SmPrx2 inh >57.
`Cc1cc(C(C)(C)C)c(OCCCN2CCOCC2)c(C(C)(C)C)c1` gave LT uptake inh -10%[8 µM], AmpC det inh -2%[5.75 µM], AmpC nodet inh 34%[5.75 µM] and SmPrx2 inh >57.
Cn1c(Cn2c(=O)sc3ccccc32)nnc1SCC(=O)Nc1cccc(Cl)c1 was read as LT uptake inh 7%, AmpC det inh 23%, AmpC nodet inh 8% and SmPrx2 inh >57.
For O=C(Nc1nccs1)C1(S(=O)(=O)c2ccc(Cl)cc2)CC1 the results were LT uptake inh 8%, AmpC det inh -3%, AmpC nodet inh 4% and SmPrx2 inh >57.
For CS(=O)(=O)N(Cc1ccco1)CC(O)Cn1c2ccccc2c2ccccc21 (stereo not drawn) the results were LT uptake inh 10µM*, AmpC det inh 3%, AmpC nodet inh 87% and SmPrx2 inh >57.
O=C(NCCCN1CCN(c2ccccc2F)CC1)C1CCCN(S(=O)(=O)c2cnc[nH]2)C1 (stereo not drawn) was read as LT uptake inh -2%, AmpC det inh 11% and AmpC nodet inh 4µM*[single pt active].
`CCCC(c1cc(C(C)(C)C)c(O)cc1C)c1cc(C(C)(C)C)c(O)cc1C` gave LT uptake inh inconclusive, AmpC det inh -2%[5.75 µM], AmpC nodet inh 4µM*[single pt active] and SmPrx2 inh >57.
For O=C1CC(N2CCC(c3nc4ccccc4[nH]3)CC2)C(=O)N1Cc1ccccc1 (stereo not drawn) the results were LT uptake inh 0%, AmpC det inh -3%, AmpC nodet inh 36% and SmPrx2 inh >57.
For CC1CCN(C(=O)Cn2c(=O)oc3ccccc32)CC1 the results were LT uptake inh 2%, AmpC det inh -1%, AmpC nodet inh -5% and SmPrx2 inh >57.
Screening Cc1c(Cc2ccccc2)c(=O)oc2cc(OCc3nn[nH]n3)ccc12 returned LT uptake inh inconclusive, AmpC det inh -3%, AmpC nodet inh 10µM*[single pt active] and SmPrx2 inh >57.
`CCOc1ccc(NC(=O)Cn2nnc(C(=O)NCc3ccccc3OC)c2N)cc1` gave LT uptake inh inconclusive, AmpC det inh -5%, AmpC nodet inh -8% and SmPrx2 inh >57.
`c1cc2c3c(c1)c1c(n3CCNC2)CCCC1` gave LT uptake inh inconclusive, AmpC det inh 16µM*, AmpC nodet inh inconclusive and SmPrx2 inh >26.
`CCOC(=O)C1CCCN(C(=O)c2ccc(CS(=O)(=O)Cc3ccccc3C)o2)C1` (stereo not drawn) gave LT uptake inh inconclusive, AmpC det inh -2%, AmpC nodet inh 53% and SmPrx2 inh >57.
Screening O=C1C=CC2=C3c4cc(O)c(O)cc4C[C@@]3(O)COC2=C1O returned LT uptake inh 25µM*, AmpC det inh -14%, AmpC nodet inh 16µM* and SmPrx2 inh >57.
CC(C)OCC1CO1 (stereo not drawn) was read as LT uptake inh 4%, AmpC det inh 4% and AmpC nodet inh -11%.
COc1cccc(Nc2cc(C)nc3ccccc23)c1 was read as LT uptake inh -11%, AmpC det inh 0%, AmpC nodet inh 3% and SmPrx2 inh >57.
Screening COc1cc2c(=O)n(Cc3ccco3)c(=O)n(CC(=O)c3ccc(Br)cc3)c2cc1OC returned LT uptake inh 0%, AmpC det inh -2%, AmpC nodet inh 106% and SmPrx2 inh >57.
For CCCCCCC1=Cc2cc(OC)c(OC)cc2C(C(C(C)=O)C(=O)OC)O1 (stereo not drawn) the results were LT uptake inh -9%[8 µM].
`O=C(Nc1ccc(Cc2ccncc2)cc1)c1ccc(Br)o1` gave LT uptake inh -15%, AmpC det inh -4%, AmpC nodet inh 3% and SmPrx2 inh >57.
CCCSc1nc(C)cc(=O)[nH]1 was read as LT uptake inh -15%, AmpC det inh -3%, AmpC nodet inh -14% and SmPrx2 inh >57.
For CCOC(=O)c1c(NC(=O)CSc2nnc(-c3ccccc3)n2CC)sc(C(C)=O)c1C the results were LT uptake inh -10%, AmpC det inh -2% and AmpC nodet inh 60%.
For CC(C)(C)n1nc2c(c1NC(=O)COc1ccc(Cl)cc1)CSC2 the results were LT uptake inh inconclusive, AmpC det inh -2%, AmpC nodet inh 13µM* and SmPrx2 inh >57.
`CCCCN(C)C(=O)c1ccc(CS(=O)(=O)c2ccccc2C)o1` gave LT uptake inh -7%, AmpC det inh 12%, AmpC nodet inh 4µM*[single pt active] and SmPrx2 inh >57.
Screening COc1ccccc1NC(=O)Cn1nnc(-c2ccccc2NC(=O)c2cccs2)n1 returned LT uptake inh -1%, AmpC det inh 2%, AmpC nodet inh 7.9µM* and SmPrx2 inh >57.
O=S(=O)(Nc1cccnc1)c1cccc2cccnc12 was read as LT uptake inh 3%, AmpC det inh 11%, AmpC nodet inh -10% and SmPrx2 inh >57.
For O=C(c1cccs1)N1CCN(CCc2ccccc2)CC1 the results were LT uptake inh 8%, AmpC det inh -3%, AmpC nodet inh 10% and SmPrx2 inh >57.
Screening COc1ccc(CN2C(=O)c3ccccc3C2C(=O)NCc2cccnc2)c(OC)c1 (stereo not drawn) returned LT uptake inh 3%, AmpC det inh -5%, AmpC nodet inh 21% and SmPrx2 inh >57.
Screening CCOC(=O)C1CCCN(c2c(NCCN(C)Cc3ccccc3)c(=O)c2=O)C1 (stereo not drawn) returned LT uptake inh -13%, AmpC det inh 13%, AmpC nodet inh 4µM*[single pt active] and SmPrx2 inh >57.
Cn1c(C(=O)NCCN2CCN(Cc3ccccc3)CC2)cc2c(=O)n(C)c3ccccc3c21 was read as LT uptake inh -2%, AmpC det inh 7%, AmpC nodet inh inconclusive and SmPrx2 inh >57.
`CO[C@]1(NC(=O)Cc2cccs2)C(=O)N2C(C(=O)O)=C(COC(N)=O)CS[C@H]21` gave LT uptake inh 5µM*, AmpC det inh 5µM*, AmpC nodet inh 5µM* and SmPrx2 inh >26.

Source: PubChem BioAssay (National Center for Advancing Translational Sciences (NCATS))
